Source: PubChem
Most compounds without a hit are left out; they make up all but 9.6% or so of the library.
bCat KO growth: beta-catenin-lacking colon tumor cell growth suppression. HCT116 beta-catenin knockout viability, CellTiter-Glo, 60 h; stronger effect = lower value. AID 818. viability, % at 10 µM. hit rate 1.5% among 140,000;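 active = viability at or under a set limit, the compound median less 4 SD, cut at about 6% in these data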;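 note: 0% = Hyamine 1622 control at 20 µM and 100% = untreated cell control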
Insulin prom inh: TRM-6 insulin promoter activity inhibition. TRM-6 cells (human fetal islet line), insulin promoter-eGFP reporter, imaging; reporter expression induced with tamoxifen. inhibition, % at 2 µM. hit rate 0.9% among 130,000;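 active = inhibition above the mean plus 3 SD, with well images judged a real hit on visual review, cut at about 60% in these data, passing the limit was not always enough; inconclusive = inhibition over the cutoff but images rejected on review; inactive = inhibition not above the cutoff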
Lmaj promast: Leishmania major promastigote growth inhibition. hit rate 9% among 200,000. inhibition, % at 10 µM. Leishmania major promastigotes, resazurin fluorescence viability; in the data active = inhibition above about 50%;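 note: promastigotes grown with compound for 44 hours at 28 °C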
Autophagy mod: alters autophagy in cells; MEF GFP-LC3 puncta imaging; test concentration mostly 10 µM; calls only at 10 µM (by protocol); hit rate 0.98% among 190,000;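 active = percentage of spot-positive cells more than 3 SD above its plate mean, without a fluorescence outlier flag or 80% toxicity; inconclusive = no clear call, values can overlap the other calls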;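 note: spot-positive cell cutoff set from DMSO-treated cells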
HCT116 PTEN-null: suppresses growth of cells with PTEN deletion. AID 827. viability, % at 10 µM. hit rate 1.2% among 140,000. HCT116 PTEN-null viability, CellTiter-Glo, 60 h; stronger effect = lower value;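 active = viability at or below a set limit, 4 SD under the median of all tested compounds, cut at about 3.7% in these data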;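 note: PTEN knockout HCT116 line with beta catenin targeted HCT116 as companion control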
Ins promoter up: MIN6 insulin promoter up-regulation; z-score at 5 µM; hit rate 0.3% among 190,000; MIN6 insulin promoter-GFP reporter, high-content imaging; stronger effect = higher value;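 active = z-score above 3 at 5 µM with at least 500 cells counted in the well; inconclusive = wells under 500 cells, flagged as cytotoxic or low count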
Starred values were filed as active, the others as inactive; i = inactive; ? = inconclusive; · = no result shown; + = active, no number.

SMILES	bCat KO growth	Insulin prom inh	Lmaj promast	Autophagy mod	HCT116 PTEN-null	Ins promoter up
CC1=C(CC/C(C)=N/NC(N)=S)C(C)(C)CCC1	86	-176	100*	i	88	·
Cc1ccccc1NC(=S)N(Cc1cccnc1)Cc1ccccc1Cl	·	·	92*	i	·	-0.46
COc1ccc(N2CCN(C(CNC(=O)C(=O)NCc3ccncc3)c3ccco3)CC2)cc1 (centres undefined)	·	·	4	i	·	1
O=C(O)CC(NC(=O)c1ccccc1NC(=O)c1ccccc1)C(=O)O (centres undefined)	102	11	-5	i	102	0.22
CCN1CCN(CC(O)COc2ccc3c(c2)CCC3)CC1 (centres undefined)	99	-21	84*	i	102	-0.07
CC(C)(C)c1ccccc1OCCCCCNCCO	46	-69	93*	i	65	-0.04
C=CCn1c(SCC(=O)NCc2ccc3c(c2)OCO3)nnc1-c1cccnc1	·	76*	-5	i	·	0.44
COCCCN1C(=O)c2ccc(C(=O)Nc3cccc(OC)c3)cc2C1=O	94	-8	-7	i	104	-0.63
CCOc1cc(CNC2CCCC2)ccc1OCc1ccccc1Cl	·	·	100*	i	·	-0.7
O=C(CN(c1ccc(F)cc1)S(=O)(=O)c1ccc2c(c1)OCCO2)NCc1ccccc1	95	6	96*	i	86	·
CCC(=O)Oc1ccc(C/C(=N\O)c2ccc(O)cc2O)o1	82	41	10	i	79	0.09
CC(C)COc1ccc(C(=O)Nc2ccc(SC(F)F)cc2)cc1	83	-19	52*	i	93	-0.16
COc1ccccc1OCCCCOc1ccccc1C(C)=O	60	-13	0	i	56	-0.52
OCC1(Cc2ccccc2)CCCN(C2CCCC2)C1 (centres undefined)	·	·	61*	i	·	-0.51
O=C(CCCN1C(=O)/C(=C\c2ccccc2)SC1=S)Nc1ccc(O)cc1	·	·	39	i	·	·
O=C(NCc1ccco1)c1sc2cc(F)ccc2c1Cl	101	-190	-4	i	100	·
COc1cc(CNCc2ccccn2)ccc1OCc1c(Cl)cccc1Cl	51	·	100*	i	56	?
CC[N+](CC)(CC)C/C=C/CN1CCCCC1	98	36	58*	i	98	0.3
CC(C1CCN(Cc2cn(C)nc2-c2cccc(Cl)c2)CC1)N1CCOCC1 (centres undefined)	·	·	69*	i	·	0.6
CC(C)NC1=C(Cl)C(=O)c2ccccc2C1=O	49	10	15	i	45	1.4
COC(=O)c1[nH]c2c(c1C)C(=O)CC(c1ccccc1)C2 (centres undefined)	12	-320	0	+	12	-2
O=C(/C=C/c1cccc(Cl)c1)NCc1cccs1	99	-35	-1	i	81	-0.42
S=C(Nc1cccc(Cl)c1)N(CCCN1CCCC1)Cc1cccn1Cc1ccc(Cl)cc1	·	-60	100*	i	·	-0.2
CCCc1ccc(-c2cc(C(=O)Nc3ccc([N+](=O)[O-])cn3)c3ccccc3n2)cc1	85	·	76*	i	83	0.45
O=C(COC(=O)CNC(=O)c1cccc(F)c1)NCCC1=CCCCC1	92	·	-7	i	83	0.9
SMILES	bCat KO growth	Insulin prom inh	Lmaj promast	Autophagy mod	HCT116 PTEN-null	Ins promoter up
COc1ccc(N2CCN(CC(=O)Nc3cc(C)on3)CC2)cc1	91	·	-4	i	102	0.55
Cc1ccc(C2C(C=Nc3c(C)n(C)n(-c4ccccc4)c3=O)=C(c3ccccc3)Oc3ccccc32)cc1 (centres undefined)	72	-35	56*	i	71	·
O=C(O)C1CC=CCC1C(=O)NNc1ccccc1 (centres undefined)	·	·	6	i	·	-0.09
Cc1cccc(NC(=O)Nc2ccc(C#N)cc2)n1	10	20	35	i	7	3.4*
O=C(/C=C\c1ccccc1OC(=O)c1ccccc1F)c1cc2ccccc2o1	3.3*	·	52*	i	2.0*	-0.59
CCN(CC)CCCN(C(=O)c1cccs1)c1nc(-c2ccc(OC)cc2)cs1	30	·	101*	i	30	·
O=C1C2C3C=CC(C4CC34)C2C(=O)N1Cc1ccccc1 (centres undefined)	·	·	-5	i	·	1.9
CCC(=O)Nc1ccc(N2CCN(S(C)(=O)=O)CC2)cc1	91	26	67*	i	94	0.17
COc1ccc(S(=O)(=O)N2Cc3ccccc3CC2C(=O)Nc2nccs2)cc1 (centres undefined)	86	3	99*	i	91	-0.29
O=C(c1ccc(Cl)c(S(=O)(=O)NCc2ccco2)c1)N1CCN(c2ccccc2F)CC1	59	-22	4	i	67	·
N#Cc1c2c(c(Nc3ccccc3)n3c1nc1ccccc13)CCC2	74	-30	8	i	74	0.23
Cc1ccccc1Nc1nc(N)nc(COC(=O)c2ccc(S(=O)(=O)N(C)C)cc2)n1	98	-20	67*	i	101	0.42
CCC(C)n1c(NC(=O)c2ccccc2)c(C#N)c2nc3ccccc3nc21 (centres undefined)	·	12	49	+	·	·
Cc1cc(Nc2ccc([N+](=O)[O-])cc2)nc2ccccc12	·	·	-5	i	·	-0.63
O=C(Nc1ccc(Cl)cc1)Nc1ccc(N2CCCC2)c(S(=O)(=O)Nc2ccccc2Cl)c1	1.9*	39	100*	i	1.8*	-3.9
CCC(C)n1c(/C=C/c2ccccc2)nc2ccccc21 (centres undefined)	77	66	93*	i	78	-0.3
Cn1c(=O)c2c(ncn2CC(=O)N/N=C/C(Br)=C/c2ccccc2)n(C)c1=O	2.4*	-26	19	i	2.6*	-0.25
COc1cccc(CNS(=O)(=O)/C=C/c2ccc(OC)c(OC)c2)c1	·	·	-7	i	·	-0.3
COC(=O)c1sccc1NC(=S)N1CCN(c2cc(C)ccc2C)CC1	67	-45	82*	i	50	-0.05
CCC(=O)Nc1cc(-c2nn(C)c(=O)c3ccccc23)ccc1OC	95	16	8	i	101	-1.1
CCCCCCC(=O)Cc1cc(OC)c(OC)cc1C=C(C(=O)OCC)C(=O)OCC	83	-5	20	i	73	0.05
CCn1c(SCC(=O)NC2CCCc3ccccc32)nnc1-c1cccs1 (centres undefined)	98	28	56*	i	87	-0.19
COc1nccnc1NS(=O)(=O)c1ccc(N=Cc2c(C)[nH]n(-c3ccccc3)c2=O)cc1	80	14	23	i	87	0.27
COc1ccc(NS(=O)(=O)c2cccc(NC(=O)C34CCC(CC3)C4)c2)cc1	58	-3	5	i	83	0.01
CCSc1ncc(/C=N/Nc2ccc(Cl)cc2)n1C	58	12	78*	i	60	-1.5
CCOC(=O)C1(CCOc2ccccc2)CCN(Cc2cnc(SC)nc2)CC1	·	·	86*	i	·	0.83
CCOc1cc(CNc2ccc3c(c2)CCC3)ccc1O	85	-26	16	i	97	-0.76
COc1ccc(NC(=S)N(CCCN2CCOCC2)Cc2cn(C)c3ccccc23)cc1	75	-100	14	i	73	0.53
